# From the supplement of paper PMC6555819
# Columns and labels:
# Test in all cases: PBM binding z-score (relative to random genomic background probes); higher = stronger binding; sequences stand for … in GC…GCGATTGACAGCGTAGAATGAAGG
# [1] = test system: FXR:RXRa (NR concentration 270 nM, RXRa partner concentration 90 nM)
# Summary of the method: (§1)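 For binding z-scores, the reference was random background probes on custom Agilent 4×180K protein-binding microarrays. These arrays were incubated 1 h with ligand-free nuclear receptor dimers in PBS pH 7.4, 2% milk, 0.02% Triton X-100, 1 mM DTT, 0.2 mg/mL BSA and 0.4 mg/ml salmon testes DNA. Fluorescence was scanned after antibody detection of each partner (one per run) and regression-normalized.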
# [2] = test system: LXRa:RXRa (NR concentration 270 nM, RXRa partner concentration 90 nM)
# Summary of the method: as §1
# [3] = test system: LXRa homodimer (NR concentration 270 nM)
# Summary of the method: as §1
# [4] = test system: LXRb:RXRa (NR concentration 270 nM, RXRa partner concentration 90 nM)
# Summary of the method: as §1
# [5] = test system: LXRb homodimer (NR concentration 270 nM)
# Summary of the method: as §1
# [6] = test system: PPARa:RXRa (NR concentration 270 nM, RXRa partner concentration 90 nM)
# Summary of the method: as §1
# [7] = test system: PPARg:RXRa (NR concentration 180 nM, RXRa partner concentration 90 nM)
# Summary of the method: as §1
# [8] = test system: PPARg:RXRa 270nM:90nM, anti-RXR (NR concentration 270 nM, RXRa partner concentration 90 nM)
# Summary of the method: as §1
# [9] = test system: PPARg:RXRa 30nM:10nM, anti-RXR (NR concentration 30 nM, RXRa partner concentration 10 nM)
# Summary of the method: as §1
# [10] = test system: PPARg:RXRa 90nM:30nM, anti-RXR (NR concentration 90 nM, RXRa partner concentration 30 nM)
# Summary of the method: as §1
# [11] = test system: PPARg:RXRa DBDmut IVT, anti-RXR (DBD mutation: RXRa K156A/R161A, NR concentration 270 nM, RXRa partner concentration 90 nM)
# Summary of the method: as §1
# [12] = test system: PPARg:RXRa IVT, anti-PPARg (NR concentration 270 nM, RXRa partner concentration 90 nM)
# Summary of the method: as §1
# [13] = test system: PPARg DBDmut:RXRa IVT, anti-PPARg (DBD mutation: PPARg1 K132A/R137A, NR concentration 270 nM, RXRa partner concentration 90 nM)
# Summary of the method: as §1
# [14] = test system: PPARg DBDmut IVT, anti-PPARg (DBD mutation: PPARg1 K132A/R137A, NR concentration 270 nM)
# Summary of the method: as §1
# [15] = test system: PPARg homodimer (NR concentration 180 nM)
# Summary of the method: as §1
# [16] = test system: PXR:RXRa (NR concentration 270 nM, RXRa partner concentration 90 nM)
# Summary of the method: as §1
# [17] = test system: PXR homodimer (NR concentration 270 nM)
# Summary of the method: as §1
# [18] = test system: RARa homodimer (NR concentration 270 nM)
# Summary of the method: as §1
# [19] = test system: RARb:RXRa (NR concentration 270 nM, RXRa partner concentration 90 nM)
# Summary of the method: as §1
# [20] = test system: RARa:RXR (NR concentration 270 nM, RXRa partner concentration 90 nM)
# Summary of the method: as §1
Sequence,PBM binding z-score [1],PBM binding z-score [2],PBM binding z-score [3],PBM binding z-score [4],PBM binding z-score [5],PBM binding z-score [6],PBM binding z-score [7],PBM binding z-score [8],PBM binding z-score [9],PBM binding z-score [10],PBM binding z-score [11],PBM binding z-score [12],PBM binding z-score [13],PBM binding z-score [14],PBM binding z-score [15],PBM binding z-score [16],PBM binding z-score [17],PBM binding z-score [18],PBM binding z-score [19],PBM binding z-score [20]
AGTCAGAGTTCATCTAGGTAACGTAAGATATGCT,6.74,5.36,4.78,3.63,1.48,4.64,4.23,4.21,1.67,3.42,0.73,2.55,1.05,0.893,1.46,5.25,9.2,1.13,4.3,–
ATCGAAAGGTCGCAGGTGAGTATACCCACCCGAA,4.98,3.65,0.17,2.74,0.436,5.01,4.34,4.73,1.5,3.31,0.692,2.78,1.46,0.551,1.95,2.89,0.199,0.721,4.09,3.82
CGTCCAAGGTCAGATAGGTCAGTGAATGCCGAGT,5.44,3.81,1.77,3.45,0.397,4.33,2.66,3.09,0.662,1.9,1.9,2.41,-0.168,0.165,2.95,4.33,4.32,1.22,5.1,–
CGTCCAAGGTCAAAGGTCAGTAAAGAGATGACGG,8.12,6.87,3.18,6.62,2,7.32,10.8,9.28,7.89,9.37,4.06,5.78,0.533,0.691,4.4,7.16,1.34,4.03,5.99,–
CCTACTGGGCCAAAGGTCTTTGATTCCAATGCTC,-0.409,-0.406,-0.413,0.232,-0.841,4.15,8.96,8.59,7.74,9.9,5.05,5.18,0.12,-0.165,0.366,–,-0.504,-0.497,0.448,0.354
ATCAAAAGGTCGAAGGTGAGTATACCCACCCGAA,5.02,4,0.531,2.87,0.821,5.02,5.28,5.42,3.17,4.75,0.661,2.86,1.48,0.784,2.7,–,-0.118,0.445,4.05,4.72
CTCGAAAGGTCGGTTGAGGTCAGTATACGGATAA,5.06,5.23,1.74,3.81,0.351,3.83,1.26,2.17,0.448,1.75,-0.211,1.36,0.0267,0.122,3.1,–,2.85,1.04,4.13,4.9
CGTCCAAGGTCAAGGGCAGTGAAAGAGACTCGAA,7.12,4.83,0.283,3.68,0.0141,5.93,5.48,5.38,1.76,4.07,2.83,4,0.426,-0.438,1.82,–,0.609,1.15,5.64,3.82
CAAACTAGGTCACCGGGAGGTCAAAGTCCGCATG,6.46,6.26,6.39,5.87,1.73,6.17,9.53,8,6.05,8.25,8.47,9.02,1.69,0.534,6.45,–,4.09,3.15,5.16,7.76
CCTTACAGGTCAAGGTTATAGCACGGGTGGTACG,6.13,4.73,2.02,3.5,1.18,5.2,4.94,4.89,1.9,3.82,3.89,4.19,0.977,0.925,3.36,–,0.575,1.94,4.65,4.39
AATACAGGGTCACTAGGCCAGAGTGGGTACGAAT,5.94,5.03,0.964,3.77,0.863,5.69,8.11,6.63,3.08,5.4,3.88,5.89,2.29,2.32,2.94,–,0.0148,0.459,4.03,4.01
ATATGTAGGTTACATCCGGGTCATTCTGGCTATG,2.03,3.94,1.66,3.12,0.83,4.43,6.19,4.83,2.69,3.95,7.39,7.49,2.61,2.66,1.91,–,0.712,0.96,2.21,3.04
CGTCCAAGGTCATAGGAGTTCAGTGAAGACAGAT,7.7,7.41,5.13,5.15,0.66,5.9,4.86,5.44,1.9,4.2,3.09,4,1.39,0.8,5.14,–,10.9,2.08,5.31,5.59
TCTTATAGATCAATAGAGGTTAAGAAAGTGCGCT,1.14,4.21,0.848,2,0.0677,1.92,0.685,2.02,3.21,2.51,1.88,0.653,0.623,0.528,1.11,–,0.488,0.901,1.03,1.99
ATACGTAGGTTACATCCGGGTCATTCAGGCTATG,2.32,4.39,1.12,2.83,0.366,3.03,1.57,1.54,0.526,1.13,1.15,2.36,1.24,0.742,1.87,–,2.6,0.687,2.27,3.48
